Assay results from paper PMC5540273 (PLoS ONE, 2017).

Legend:
[1] = system: JAK1(JH2domain-pseudokinase)
JNK2 = system: T1, JNK2
T1 construct: gene MAPK9

JNK3 = system: T2, JNK3
T2 construct: gene MAPK10

[2] = system: JAK2(JH1domain-catalytic)
JNK1 = system: T3, JNK1
T3 construct: gene MAPK8

[3] = system: JAK3(JH1domain-catalytic)
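Note: kd values determined as follow-up on hits from a single-replicate KINOMEscan panel screen.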

## Cc1cc(Nc2nc(-c3cccc(C)n3)nc3ccccc23)ccn1 [GW872411]
[1]
  Kd: 410 nM

## Nc1nc(-c2ccccc2F)c(-c2ccnc3ccccc23)s1 [GW560459]
INSR
  Kd: > 10000 nM
JNK2
  Kd: 1200 nM
JNK3
  Kd: 610 nM

## COc1cc(Nc2nccc(N3CCC(NC(=O)C(C)c4ccc(Cl)cc4)C3)n2)cc(OC)c1OC (centres unmarked) [GSK1379757]
[2]
  Kd: 140 nM

## Nc1nc(N)c2nc(-c3ccccc3)[nH]c2n1 [SKF-12778]
[1]
  Kd: 150 nM

## COC(=O)c1c(-c2ccccc2)c2cc(Br)ccc2c(=O)n1Cc1ccc(NC(=O)CCC(=O)O)cc1
JNK1
  Kd: 58 nM
JNK2
  Kd: 66 nM
JNK3
  Kd: 13 nM

## CCCNC(=O)Nc1ccc(Oc2ncnc3ccn(C)c23)cc1
KIT
  Kd: 67 nM

## O=c1cc(N2CCOCC2)nc2n(Cc3ccc(F)c(Cl)c3)ccn12 [GSK2297099]
[2]
  Kd: > 10000 nM

## COc1ccc(Nc2nccc(N3CCC(NS(=O)(=O)c4ccc(NC(C)=O)cc4)C3)n2)cc1 (centres unmarked) [GSK1379729]
[2]
  Kd: 38 nM

## COC(=O)c1c(-c2ccccc2)c2cc(Br)ccc2c(=O)n1Cc1ccc(S(C)(=O)=O)cc1
JNK1
  Kd: 480 nM
JNK2
  Kd: 350 nM
JNK3
  Kd: 73 nM

## CCc1nc(-c2cccc(C)c2)c(-c2ccncc2)s1
JNK3
  Kd: 81 nM

## Cl.NS(=O)(=O)c1cccc(Nc2cc(-c3ccc(F)cc3)n[nH]2)c1 [GW824645]
KIT
  Kd: 16 nM

## CCC(=O)c1c(-c2ccccc2)c2cc(Cl)ccc2c(=O)n1Cc1cc(C(=O)NC2CC2)n(C)n1
JNK1
  Kd: 20 nM
JNK2
  Kd: 10 nM
JNK3
  Kd: 3.8 nM

## COc1ccc(-n2cnc3c(N)ncnc32)cc1 [SKF-97236]
KIT
  Kd: 200 nM

## Nc1n[nH]c2ncc(-c3ccccc3)cc12 [SB-517081]
KIT
  Kd: 92 nM

## CCC(=O)c1c(-c2ccccc2)c2cc(Cl)ccc2c(=O)n1Cc1ccc(C(=O)O)cc1
JNK1
  Kd: 66 nM
JNK2
  Kd: 77 nM
JNK3
  Kd: 12 nM

## Fc1cccc(CSc2nnc(-c3ccc4c(c3)CCO4)o2)c1
IRAK4
  Kd: > 10000 nM

## O=C(NCCNc1ccnc(Nc2ccc(F)cc2)n1)Nc1ccc2c(c1)OCO2 [GSK1379882]
[2]
  Kd: 2000 nM

## COc1cc2nccc(Nc3ccc(OCc4ccc(NC(C)=O)cc4)cc3)c2cc1OC.Cl [GW440135]
KIT
  Kd: 7.4 nM

## Cc1nc(N(C)[C@H]2CN(C(=O)CC#N)CC[C@H]2C)c2cc[nH]c2n1
[3]
  Kd: 140 nM

## COc1cccc(C2=C(Nc3cccc(C(=O)O)c3)C(=O)NC2=O)c1 [SB-390770]
[3]
  Kd: 480 nM

## CC(C)(C)c1ccc(C(=O)Nc2cn3cc(-c4ccccc4)ccc3n2)cc1
KIT
  Kd: > 10000 nM

## COc1cc(Nc2ccnc3ccc(C(F)(F)F)cc23)cc(OC)c1OC [GW577382]
[3]
  Kd: > 10000 nM

## CCn1c(-c2ccoc2)nc2cnccc21 [SB-733887]
INSR
  Kd: > 10000 nM

## CCC(=O)c1c(-c2ccccc2)c2cc(Cl)ccc2c(=O)n1Cc1cc(S(C)(=O)=O)n(CC(N)=O)n1
JNK1
  Kd: 160 nM
JNK2
  Kd: 120 nM
JNK3
  Kd: 60 nM

## CN(C)c1cc(-c2ccc3c(N)n[nH]c3c2)nc(N)n1 [GSK2219329]
KIT-autoinhibited
  Kd: > 10000 nM

## COc1cc(Nc2nccc(N3CCC(NC(=O)C4COc5ccccc5O4)C3)n2)cc(OC)c1OC (centres unmarked) [GSK1379761]
[2]
  Kd: 47 nM

## CCC(=O)c1c(-c2ccccc2)c2cc(Cl)ccc2c(=O)n1Cc1cc(S(C)(=O)=O)n(CC(F)F)n1
JNK1
  Kd: 37 nM
JNK2
  Kd: 33 nM
JNK3
  Kd: 9.2 nM

## CCC(=O)c1c(-c2ccccc2)c2cc(Cl)ccc2c(=O)n1Cc1cc(S(C)(=O)=O)n(CCC(C)(C)O)n1
JNK1
  Kd: 19 nM
JNK2
  Kd: 15 nM
JNK3
  Kd: 4.6 nM
